Source: PubChem (National Center for Advancing Translational Sciences (NCATS))
D1 agonist: activates the human D1 dopamine receptor | P21728 | HEK293 T-REx D1 cells, calcium flux, agonist mode | activation, % at 2 µM | 360,000 tested, 1% active; note: 0% is about no effect
Target sequence (P21728 whole entry, looked up): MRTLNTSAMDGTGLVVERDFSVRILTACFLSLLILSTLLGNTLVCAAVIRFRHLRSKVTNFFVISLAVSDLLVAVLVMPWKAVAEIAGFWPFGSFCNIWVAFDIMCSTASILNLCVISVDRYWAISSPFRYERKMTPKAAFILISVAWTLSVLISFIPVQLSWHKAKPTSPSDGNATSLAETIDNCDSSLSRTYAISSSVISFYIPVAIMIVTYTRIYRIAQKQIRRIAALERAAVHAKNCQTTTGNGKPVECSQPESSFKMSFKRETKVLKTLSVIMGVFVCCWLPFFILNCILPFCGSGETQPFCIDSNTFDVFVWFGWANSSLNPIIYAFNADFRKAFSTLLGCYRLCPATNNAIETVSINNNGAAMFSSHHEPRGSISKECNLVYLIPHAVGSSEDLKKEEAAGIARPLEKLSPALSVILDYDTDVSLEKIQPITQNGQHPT
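Agonism was scored from calcium flux recorded over 180 s (1 read/s) after pintool compound addition, following a 10-cycle baseline. Cells were inducible force-coupled HEK293 TREx D1, plated overnight at 30 C and loaded with no-wash calcium dye.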
D1 potentiator: enhances dopamine response at the human D1 receptor; 360,000 tested, 0.036% active; HEK293 TREx D1 cells, calcium flux, dopamine EC20 potentiation; AID 504651; potentiation, % at 10 µM; P21728; in the data active = potentiation above about 30%; note: 0% is about no effect
TRHR enhancer: allosteric enhancers of human TRH receptor; TRHR cells, fluo-8 calcium fluorescence, EC20 TRH enhancement; enhancement, % at 2 µM; 360,000 tested, 0.66% active; in the data active = enhancement above about 30%; note: 0% is about no effect
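Enhancer read-out: after compound pinning and an initial kinetic agonist-mode read, an EC20 of TRH (10 nM final) was injected and fluo-8 calcium signal (Ex 480/Em 530) followed at 1 s/cycle for 100 cycles in TRHR-expressing cells.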
D1 antagonist: blocks dopamine activation of the human D1 receptor; P21728; HEK293 TREx D1 cells, calcium flux, dopamine EC80; stronger effect = lower value; activity change, negative = inhibition, % at 10 µM; 360,000 tested, 3.2% active; AID 504652; in the data active = activity change below about -30%; note: % is set by controls: 0 for no effect and ±100 for the full control effect
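Cells carrying a force-coupled, tetracycline-inducible human D1 receptor report calcium flux. Each well gets a 10 s baseline, compound with 180 s monitoring, then an EC80 dopamine stimulus with a second 180 s kinetic read.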
TRHR agonist: TRH receptor (human) agonism; P34981; TRHR cells, calcium flux fluo-8, FDSS agonist mode; activation, % at 2 µM; 360,000 tested, 0.18% active; AID 493084; note: 0% is about no effect
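Read-out: compound-evoked intracellular calcium rise in TRHR cells, fluo-8 dye, kinetic FDSS fluorescence at 1 s/cycle following a 10-cycle baseline. Cells cultured overnight before dye loading (30 min–1.5 h, RT).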
Numbers without * were called inactive; x = no result given. An excerpt weighted towards active compounds, which were near 4.6% of everything screened. Cut-off read from the data, not from the text of the source, unless noted: active = activation above about 30%; inactive = the rest.

SMILES | D1 agonist | D1 potentiator | TRHR enhancer | D1 antagonist | TRHR agonist
COC(=O)C(C)Oc1ccc(Cc2ncc(C(F)(F)F)cc2Cl)cc1 (configuration not stated) | 13.9 | -10.4 | 13.3 | -36.8* | -0.4
COc1ccccc1CNC(=O)C1CCN(Cc2nc(-c3cccc(Cl)c3)oc2C)CC1 | 33.8* | -5.5 | 7.8 | -1.1 | -0.2
O=C(NCCCN1CCCC1=O)C(=O)Nc1cccc(F)c1 | 6.8 | -6.0 | 6.5 | -43.8* | 0.0
COc1ccc(OC)c(/C=C2\N=C(c3ccccc3)OC2=O)c1 | 74.0* | -6.2 | -5.4 | -5.2 | 11.0
O=C(Nc1ccc(C(F)(F)F)cc1)c1ccccc1Br | 4.1 | -6.7 | 1.4 | -38.3* | -0.4
S=C(Nc1ccccc1)NC1CCN(Cc2ccccc2)CC1 | 12.9 | -5.6 | -1.5 | -5.2 | 2.1
O=C(CCCCn1c(=O)[nH]c2ccsc2c1=O)N1CCN(c2cccc(C(F)(F)F)c2)CC1 | 2.3 | -1.2 | 3.0 | -10.8 | -0.4
O=C(CN1CCCCCC1)Nc1ccc(Oc2ccccc2)cc1 | 67.4* | -9.6 | 0.9 | -37.8* | -1.6
COc1cc(F)cc(F)c1[S+](=O)([O-])N1CCN([S+](=O)([O-])c2ccc3c(c2)OCCO3)CC1 | 11.4 | -6.4 | 0.7 | -15.8 | 2.0
COC(=O)c1sccc1NC(=O)Nc1cccc([N+](=O)[O-])c1 | 4.7 | -3.7 | 7.5 | -38.1* | 0.5
COc1ccc(OC)c(CNS(=O)(=O)c2cn(C)cn2)c1 | 2.4 | -0.3 | 1.1 | -9.5 | 1.1
CN(CC(=O)Nc1ccc(OC(F)(F)F)cc1)S(=O)(=O)c1ccc2c(c1)CCC(=O)N2 | 7.0 | -2.9 | 11.1 | -5.1 | 0.0
COc1ccc(/C=C2\CCC(C3CCCC3)C2=O)cc1Cn1cccn1 (configuration not stated) | 11.3 | -0.5 | -2.0 | 3.0 | 1.0
CCCNC(=O)c1nnsc1S(=O)c1ccc(Cl)cc1 (configuration not stated) | 2.2 | -0.8 | -2.3 | 19.7 | 9.0
CC(=O)Nc1ccc(S(=O)(=O)N2CCN=C2SCc2ccc([N+](=O)[O-])cc2)cc1 | 18.4 | -8.7 | 12.3 | -65.0* | 1.0
COc1ccc(/C=C2\SC(N)=NC2=O)cc1 | 6.5 | -1.2 | 3.8 | 5.8 | 0.1
O=C(NCCCCc1ccccc1)c1nn(-c2ccccc2)nc1CO | 2.6 | -2.8 | -1.7 | -19.3 | -1.3
CCOC(=O)c1c(C)[nH]c(CCC(=O)NCc2ccc(CC)cc2)c1C | 0.2 | -3.2 | -5.9 | -4.0 | -0.2
CC1=C(C(=O)OC2CCCCCC2)C(c2c(F)cccc2Cl)CC(=O)N1 (configuration not stated) | 3.9 | -2.0 | -6.5 | -6.0 | 1.3
COC(=O)c1ccc2c(C)c(C(C)(C)O)[nH]c2c1 | -0.4 | -3.7 | -0.5 | -24.3 | -0.1
Cc1cccn2c(=O)cc(COc3cccc(NC(=O)Nc4cccc(Cl)c4)c3)nc12 | 0.6 | -2.2 | -1.2 | -59.1* | 0.1
CC(C)Oc1ccc(C(=O)NCC(c2ccc(N(C)C)cc2)N2CCCC2)cc1 (configuration not stated) | 1.2 | 0.6 | 1.3 | 4.5 | -0.3
COc1cc(CNCc2cccs2)ccc1OCc1ccccc1 | 18.0 | -6.0 | 0.0 | -11.8 | 0.9
O=C(Nc1c(Cl)cccc1Cl)c1cc(-c2cccc(O)c2)on1 | 47.4* | -0.5 | 3.1 | -50.2* | -0.8
C[C@@H](C(=O)NCc1ccccn1)[C@@H]1C[C@@]1(C)[C@@H](NC(=O)OCc1ccccc1)c1ccccc1 | -2.1 | 1.9 | -5.1 | -31.0* | -0.5
SMILES | D1 agonist | D1 potentiator | TRHR enhancer | D1 antagonist | TRHR agonist
CCn1cc(C(=O)NCCC(C)C)c(=O)c2cc(F)c(N3CCN(C(=O)c4ccco4)CC3)cc21 | 0.5 | 2.6 | -0.7 | 7.2 | 0.2
Cc1cc(SCC(=O)OCC(=O)N2CCN(C(=O)c3ccco3)CC2)c(C)cc1Br | 44.5* | -5.6 | -5.6 | -18.4 | -0.3
O=C(CN(c1ccccn1)S(=O)(=O)c1ccc(F)cc1)Nc1ccccc1 | 0.1 | -4.8 | -8.3 | 6.2 | 0.0
Cc1ccc(NC(=O)CNC(=O)c2cccs2)c(O)c1 | 2.0 | -3.9 | -2.1 | 2.6 | 0.0
Cc1ccc(NC(=S)NC2CCSc3ccccc32)cc1 (configuration not stated) | 22.8 | -6.2 | 12.8 | -38.4* | -0.8
COc1ccccc1NC(=S)NC(=O)C1CC1 | 1.8 | -6.9 | -4.7 | -42.3* | -0.9
CC1C/C(=C/c2cccn2C)C(=O)/C(=C/c2cccn2C)C1 (configuration not stated) | 197.9* | 6.8 | 35.1* | -29.4 | 82.1*
O=C(Cn1cc(C(=O)c2ccncc2)c(=O)c2cc(F)ccc21)Nc1ccc(Cl)cc1 | 0.5 | 5.2 | 2.6 | -4.3 | 0.1
O=C(N/N=C\c1cc2c(cc1Cl)OCO2)c1cccs1 | 0.4 | -0.3 | 5.1 | 10.3 | 1.9
NCc1nc2cccnc2n1Cc1ccccc1Cl | 0.3 | -2.1 | -2.6 | -31.1* | -0.6
Cc1ccc2cccc(S(=O)(=O)Nc3c(C)n(C)n(-c4ccccc4)c3=O)c2n1 | 4.2 | -0.6 | -6.7 | -4.6 | 0.0
Nn1c(Cc2cccc3ccccc23)nnc1SCCOc1ccc(F)cc1 | 5.0 | -4.2 | -1.9 | -98.4* | 0.1
CC(=O)c1ccc(N2CCN(C(=O)c3cc4c(s3)CCCC4)CC2)cc1 | 3.3 | -6.4 | -7.8 | -34.6* | -1.3
COc1nc(C)ccc1-c1noc(-c2ccccn2)n1 | -1.5 | -5.5 | 0.4 | -9.5 | 0.0
CCN(CC)S(=O)(=O)c1ccc(C(=O)OCC(=O)NC2CCCC2)cc1 | 8.9 | -7.8 | -3.7 | -21.0 | 0.5
COc1ccc(OC)c(-c2noc(CSc3nnc(-c4ccccc4)n3-c3ccccc3)n2)c1 | 8.6 | 0.9 | -5.7 | -2.0 | 0.2
Cc1ccc(CCNS(=O)(=O)c2ccc3c(c2)CC(C)N3C(=O)C2CCC2)cc1 (configuration not stated) | 0.8 | -1.9 | -6.2 | 2.5 | -0.4
O=C1CCCCC1C(O)c1ccc(Cl)cc1 (configuration not stated) | 0.9 | -12.1 | 1.2 | -73.8* | -0.1
Cc1cc2c(s1)Nc1ccccc1N=C2N1CCN(C)CC1 | x | x | -7.7 | -89.1* | 0.4
CCCCn1c(-c2nonc2N)nc2ccccc21 | 8.1 | -6.5 | -9.6 | -14.4 | -0.5
CCOC(=O)c1cccc(NC(=O)c2cc3sccc3n2C)c1 | 1.5 | -7.5 | 2.0 | -31.8* | -0.9
CN(C)C(CNC(=O)c1ccc(NS(=O)(=O)c2ccc(F)cc2)cc1)c1ccco1 (configuration not stated) | 2.2 | 2.5 | 3.2 | -6.8 | 0.0
